Experimental data as given in PubChem BioAssay (NCI).
The panel holds about 83,000 compounds, 20% with a hit somewhere; the sample as a whole holds those more often.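 Values shown are percent growth following 48 h exposure of cells in 96-well plates to a single concentration of compound; below 10 was considered active.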 Activity calls are given as the source filed them.

Legend:
Experiment in all cases: NCI-60 one-dose screen, 48 h (100 = growth as untreated, 0 = no growth, -100 = all killed)
Details in all cases: 10 µM unless noted
NCI-H322M lung = test system: NCI-H322M lung
HOP-62 NSCLC = test system: HOP-62 NSCLC
NCI-H460 lung = test system: NCI-H460 lung
HOP-92 NSCLC = test system: HOP-92 NSCLC
NCI-H522 lung = test system: NCI-H522 lung
A549/ATCC NSCLC = test system: A549/ATCC NSCLC
786-0 renal = test system: 786-0 renal
COLO 205 colon = test system: COLO 205 colon
DU-145 prostate = test system: DU-145 prostate
K-562 leukemia = test system: K-562 leukemia
MALME-3M melanoma = test system: MALME-3M melanoma
MDA-MB-231 breast = test system: MDA-MB-231 breast
RXF 393 renal = test system: RXF 393 renal
SF-268 CNS = test system: SF-268 CNS
SF-295 CNS = test system: SF-295 CNS
SF-539 CNS = test system: SF-539 CNS
UACC-257 melanoma = test system: UACC-257 melanoma
M14 melanoma = test system: M14 melanoma
NCI-H226 lung = test system: NCI-H226 lung

Measured: growth

C#Cc1ccc(NC(=O)c2ccc(/C=C/C(=O)c3nccn3C)cc2)cc1
active: NCI-H322M lung -95.4% | HOP-62 NSCLC -47% | NCI-H460 lung -56.4% | HOP-92 NSCLC -25.4% | NCI-H522 lung -26.7% | A549/ATCC NSCLC -0.388% | 786-0 renal -79.1% | COLO 205 colon -53.7% | DU-145 prostate -86.8% | K-562 leukemia 1.98% | MALME-3M melanoma -38.4% | MDA-MB-231 breast -55.7% | RXF 393 renal -86.3% | SF-268 CNS -28.9% | SF-295 CNS -91.2% | SF-539 CNS -96.7% | UACC-257 melanoma -19.6% | M14 melanoma -69.8%

CC1=C(Nc2ccc(N3CCN(C)CC3)cc2)C(=O)c2cncnc2C1=O
active: HOP-92 NSCLC -28.6% | K-562 leukemia 9.68% | MDA-MB-231 breast -10.1%
inactive: NCI-H226 lung 99% | NCI-H322M lung 101% | HOP-62 NSCLC 107% | NCI-H460 lung 25.2% | NCI-H522 lung 84.9% | A549/ATCC NSCLC 92.6% | 786-0 renal 107% | COLO 205 colon 124% | DU-145 prostate 81% | MALME-3M melanoma 131% | RXF 393 renal 118% | SF-268 CNS 102% | SF-295 CNS 103% | SF-539 CNS 94.5% | UACC-257 melanoma 65.6% | M14 melanoma 105%

O=C1N(Cc2ccccc2Cl)c2ccccc2C12NN=C(c1cccc(Cl)c1)S2 (stereo unspecified)
inactive: NCI-H522 lung 16.7% | COLO 205 colon 66.8% | K-562 leukemia 10.1% | SF-268 CNS 26.2% | UACC-257 melanoma 18.9%
active: NCI-H226 lung -58.4% | NCI-H322M lung -12.7% | HOP-62 NSCLC -22.6% | NCI-H460 lung -50.7% | HOP-92 NSCLC -68.3% | A549/ATCC NSCLC -63.7% | 786-0 renal -67.7% | DU-145 prostate -46.2% | MALME-3M melanoma -23.6% | MDA-MB-231 breast -4.77% | RXF 393 renal -73% | SF-295 CNS -44.9% | SF-539 CNS 6.32% | M14 melanoma 4.67%

CN(C)CC(=O)Nc1ccc2ncnc(Nc3ccc(Oc4cccc(C(F)(F)F)c4)c(Cl)c3)c2c1
active: NCI-H460 lung 8.52% | K-562 leukemia 3.41%
inactive: NCI-H226 lung 80.7% | NCI-H322M lung 45.3% | HOP-62 NSCLC 76.5% | HOP-92 NSCLC 37.9% | NCI-H522 lung 67.7% | A549/ATCC NSCLC 47.5% | 786-0 renal 59.4% | COLO 205 colon 35.9% | DU-145 prostate 48.2% | MALME-3M melanoma 69.7% | MDA-MB-231 breast 49.1% | RXF 393 renal 50.6% | SF-268 CNS 61.3% | SF-295 CNS 90.3% | SF-539 CNS 90.8% | UACC-257 melanoma 85.6% | M14 melanoma 59.5%

Fc1ccc(Nc2nc3nonc3nc2Nc2ccc(I)cc2)cc1
inactive: DU-145 prostate 23% | SF-268 CNS 22%
active: NCI-H226 lung -17.5% | NCI-H322M lung 1.66% | HOP-62 NSCLC -23.7% | NCI-H460 lung 2.95% | HOP-92 NSCLC -25.9% | NCI-H522 lung -20.2% | A549/ATCC NSCLC 2.73% | 786-0 renal -11.1% | COLO 205 colon -64.4% | K-562 leukemia 6.8% | MALME-3M melanoma -25.6% | MDA-MB-231 breast -23.5% | RXF 393 renal -10.2% | SF-295 CNS -43.6% | SF-539 CNS 7.05% | UACC-257 melanoma -24.5% | M14 melanoma -3.95%

Cc1ccc(CNc2ccc(Cl)cc2NCc2ccc(C)c(O)c2)cc1O
inactive: NCI-H226 lung 85.7% | NCI-H322M lung 17.6% | HOP-62 NSCLC 40.5% | NCI-H522 lung 12.5% | A549/ATCC NSCLC 21% | 786-0 renal 23% | COLO 205 colon 90.2% | DU-145 prostate 23.4% | K-562 leukemia 12.3% | RXF 393 renal 21.2% | SF-268 CNS 28.3% | SF-295 CNS 74.2% | SF-539 CNS 25.8% | UACC-257 melanoma 46.2% | M14 melanoma 25.3%
active: NCI-H460 lung 2.22% | HOP-92 NSCLC -11% | MALME-3M melanoma -3.38% | MDA-MB-231 breast -52.2%

CCO/C=N/C1=C(C#N)C(c2ccc(OC)cc2)c2sc3c(F)cccc3c2O1 (stereo unspecified)
inactive: NCI-H226 lung 63% | NCI-H322M lung 51.5% | HOP-62 NSCLC 49.5% | NCI-H460 lung 12.7% | HOP-92 NSCLC 62.6% | A549/ATCC NSCLC 43.3% | 786-0 renal 33.3% | COLO 205 colon 39.2% | DU-145 prostate 35.8% | K-562 leukemia 15.1% | MALME-3M melanoma 60% | MDA-MB-231 breast 34.6% | SF-268 CNS 44.2% | SF-295 CNS 16.6% | UACC-257 melanoma 71.6% | M14 melanoma 22.6%
active: NCI-H522 lung 0.128% | RXF 393 renal 3.81% | SF-539 CNS -23.7%

O=c1oc2ccc([N+](=O)[O-])cc2cc1Br
inactive: NCI-H226 lung 98.4% | NCI-H322M lung 108% | HOP-62 NSCLC 104% | NCI-H460 lung 107% | HOP-92 NSCLC 83.7% | NCI-H522 lung 97.9% | A549/ATCC NSCLC 108% | 786-0 renal 112% | COLO 205 colon 105% | DU-145 prostate 109% | K-562 leukemia 102% | MALME-3M melanoma 107% | MDA-MB-231 breast 109% | RXF 393 renal 108% | SF-268 CNS 103% | SF-295 CNS 98.8% | SF-539 CNS 82.2% | UACC-257 melanoma 104% | M14 melanoma 104%
